Experiment [1] has as its target Cytochrome P450 1A2 (Homo sapiens) (UniProt P05177). Description: p450-cyp1a2 (AID 410; calls by dose curve; note: potency is the fitted concentration of half-maximal effect). Put shortly: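 Read-out is luminescence from luciferin produced by CYP1A2 demethylation of Luciferin-ME (100uM, at Km). Detection reagent stopped the 60 min NADPH-dependent reaction; signals were normalized to 57 uM furafylline.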
For experiment [2], the target named is Glucocorticoid receptor (Homo sapiens) (UniProt P04150). Nature of the experiment: GR-GFP Redistribution (AID 450;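 active = compounds whose dose series gives a full or clear partial fitted curve of increased nuclear translocation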; note: potency is the fitted concentration of half-maximal effect).
For experiment [3] the target is unchanged. Nature of the experiment: GR-EFC Redistribution (AID 451; calls by dose curve; note: potency is the fitted concentration of half-maximal effect). To be noted: CHO-K1 GR-EFC translocation, beta-gal luminescence, 2 h. Put shortly: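 Translocation of GR-ED fusion to nuclear EA restores b-gal, read by luminescence after 1 h room-temperature detection. Engineered CHO-K1 biosensor cells, 1,000/well, exposed 2 h at 37 C to titrations up to 46 uM final.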

Experiment [4] has as its target Mitogen-activated protein kinase 10 (Mus musculus) (UniProt Q61831). Nature of the experiment: JNK3 AlphaScreen Assay (AID 530; active = well fitted curve in either direction with a large enough effect, not every such curve was filed as active;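 note: kinase came from lysate of stimulated human HepG2 cells; signal reports phosphorylation of biotinylated GST-cJun 1-79 at Ser73 with 10 µM ATP; series mostly up to about 57 µM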). Put shortly:
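Kinase buffer: 20 mM Tris-HCl pH 7.6, 10 mM MgCl2, 1 mM DTT, 0.1 mM Na3VO4, 0.01% Tween-20; ATP 10 uM. Substrate biotin-GST-cJun(1-79), enzyme from activated HepG2 lysates. Detection by Ser73 phospho-antibody AlphaScreen.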

Experiment [5] has as its target 3',5'-cyclic-AMP phosphodiesterase 4B (Homo sapiens) (UniProt Q07343). Nature of the experiment: qHTS Assay for Inhibitors of PDE-IV (AID 607; active = well fitted activation curve with a large enough effect in the main read-out, with a control signal flat, not every such curve was filed as active). Put shortly:
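ACTOne HEK293 cells carry a modified cAMP-gated CNG channel and express endogenous PDE4; plated 1000 cells/well, compounds up to 22.9 uM final. Membrane-potential dye fluorescence (ex 535/em 590) was read; parental cells received 10 uM forskolin + 100 uM RO 20-1724.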

Experiment [6] has as its target Cytochrome P450 2C9 (Homo sapiens) (UniProt P11712). Description: qHTS Assay for Inhibitors and Substrates of Cytochrome P450 2C9 (AID 883). Note: nearly all actives have a fitted effect of over 60% in size. Note: potency is the fitted concentration of half-maximal effect. Put shortly:
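Luminescent read-out of deoxyluciferin hydroxylation, normalized to 57uM sulphaphenazole (AC100). Reaction: 10nM enzyme, 100uM Luciferin-H (equal to KM), 25mM KPO4, 10 min compound preincubation, then 60 min with NADPH regeneration, both at 37C.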
(In general: qHTS replaces the single test concentration by a dilution series.)

Experiment [7] deals with Cytochrome P450 2D6 (Homo sapiens) (UniProt P10635). Nature of the experiment: qHTS Assay for Inhibitors and Substrates of Cytochrome P450 2D6 (AID 891). Note: nearly all actives have a fitted effect of over 60% in size. Note: potency is the fitted concentration of half-maximal effect. In outline: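 Luminescent read-out of luciferin formed by 5 nM human CYP2D6 demethylating 30 uM Luciferin-ME EGE (Km level) over 60 min at room temperature after NADPH regeneration addition. Data normalized to full inhibition by 1.43 uM quinidine.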

In experiment [8] the target is Cytochrome P450 2C19 (Homo sapiens) (UniProt P33261). Nature of the experiment: qHTS Assay for Inhibitors and Substrates of Cytochrome P450 2C19 (AID 899). Note: nearly all actives have a fitted effect of over 60% in size. Note: potency is the fitted concentration of half-maximal effect. In outline: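 Luminescence readout of luciferin formed from 10uM Luciferin-H EGE (KM level) by 5 nM CYP2C19 in 50mM KPO4. 60 min NADPH-driven reaction at 37C after 10 min compound preincubation; data scaled to 57uM ketoconazole inhibition.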

Experiment [9] addresses Cytochrome P450 3A4 (Homo sapiens) (UniProt P08684). Nature of the experiment: qHTS Assay for Activators of Cytochrome P450 3A4 (AID 885). Note: nearly all actives have a fitted effect of over 65% in size. Put shortly: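 CYP3A4 activity: Luciferin-PPXE O-dealkylation, 25uM substrate, 200mM KPO4, RT throughout. Read-out is luciferase luminescence; higher values reflect activation.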
Experiment [10] deals with DNA dC->dU-editing enzyme APOBEC-3G (Homo sapiens) (UniProt Q9HC16). Nature of the experiment: qHTS for inhibitors of Vif-A3G interactions: Validation (AID 588379). Put shortly: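 Yellow fluorescence (Ex 488, Em 500-530) of Vif-coexpressing HeLa A3G-eYFP cells, scanned by Acumen cytometer, reports blocked A3G degradation. Cells plated at 700/well overnight at 37 deg C before compound addition, then a further overnight compound incubation at 37 deg C.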

Experiment [11] has as its target Cytochrome P450 3A4 (Homo sapiens) (UniProt P08684). Nature of the experiment: qHTS Assay for Inhibitors and Substrates of Cytochrome P450 3A4 (AID 884). Note: potency is the fitted concentration of half-maximal effect; nearly all actives have a fitted effect of over 50% in size. Put shortly: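 Luminescent readout of luciferin produced by CYP3A4 (20 nM) dealkylation of Luciferin-PPXE, 25 uM (its KM). NADPH-driven reaction ran 60 min at RT after 10 min compound preincubation; data scaled to 57 uM ketoconazole as 100% inhibition.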

Data on 19 molecules can be found in PubChem BioAssay (NCATS).

The structures appear in SMILES notation. A number with no mark means an inactive call. Results filed as inconclusive are left out. Calls of active or inactive are those of the source. Unless noted, calls come from the whole dose curve; as a rule, active = well fitted curve in the direction sought with a large enough effect; inconclusive = small, poorly fitted or top-dose-only effect, or another doubt; inactive = no such curve, though single readings can be large; an effect the other way counts as inactive or inconclusive. Where a SMILES comes first, the peptide text is derived from it.

3',5'-cyclic-AMP phosphodiesterase 4B (Homo sapiens), sequence (Q07343 whole entry, looked up): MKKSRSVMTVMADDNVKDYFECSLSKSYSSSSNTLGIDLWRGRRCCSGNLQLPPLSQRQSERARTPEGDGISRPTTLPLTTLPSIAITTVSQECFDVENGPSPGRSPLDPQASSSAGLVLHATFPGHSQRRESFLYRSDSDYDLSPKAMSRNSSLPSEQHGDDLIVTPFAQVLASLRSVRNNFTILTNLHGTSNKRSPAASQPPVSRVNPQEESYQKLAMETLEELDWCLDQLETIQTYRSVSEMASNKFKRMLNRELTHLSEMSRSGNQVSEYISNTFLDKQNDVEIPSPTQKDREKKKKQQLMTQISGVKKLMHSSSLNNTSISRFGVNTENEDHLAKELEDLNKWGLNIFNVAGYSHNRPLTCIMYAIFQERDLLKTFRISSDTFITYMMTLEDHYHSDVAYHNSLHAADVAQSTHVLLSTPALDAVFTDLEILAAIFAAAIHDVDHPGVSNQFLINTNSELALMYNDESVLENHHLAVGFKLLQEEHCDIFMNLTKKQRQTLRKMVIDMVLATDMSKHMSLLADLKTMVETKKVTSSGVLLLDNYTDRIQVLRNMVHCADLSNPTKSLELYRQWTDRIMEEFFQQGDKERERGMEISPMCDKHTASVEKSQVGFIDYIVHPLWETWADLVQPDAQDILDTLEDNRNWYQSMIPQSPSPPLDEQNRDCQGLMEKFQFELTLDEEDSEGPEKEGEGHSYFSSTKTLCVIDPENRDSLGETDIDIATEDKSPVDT
Cytochrome P450 2C19 (Homo sapiens), sequence (P33261 whole entry, looked up): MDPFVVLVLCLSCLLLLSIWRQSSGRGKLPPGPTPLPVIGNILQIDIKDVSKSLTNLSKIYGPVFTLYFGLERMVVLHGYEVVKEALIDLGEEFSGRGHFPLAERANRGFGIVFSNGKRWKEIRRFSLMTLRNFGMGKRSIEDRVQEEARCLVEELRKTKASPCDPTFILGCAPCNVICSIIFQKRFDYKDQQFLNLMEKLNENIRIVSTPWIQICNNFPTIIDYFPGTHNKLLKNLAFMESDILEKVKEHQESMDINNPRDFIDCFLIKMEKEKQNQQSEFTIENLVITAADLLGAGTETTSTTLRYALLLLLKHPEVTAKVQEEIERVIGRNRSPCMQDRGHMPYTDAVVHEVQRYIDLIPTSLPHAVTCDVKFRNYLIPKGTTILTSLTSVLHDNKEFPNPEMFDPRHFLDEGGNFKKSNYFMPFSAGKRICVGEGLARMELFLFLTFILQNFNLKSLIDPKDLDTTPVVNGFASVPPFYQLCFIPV
DNA dC->dU-editing enzyme APOBEC-3G (Homo sapiens), sequence (Q9HC16 whole entry, looked up): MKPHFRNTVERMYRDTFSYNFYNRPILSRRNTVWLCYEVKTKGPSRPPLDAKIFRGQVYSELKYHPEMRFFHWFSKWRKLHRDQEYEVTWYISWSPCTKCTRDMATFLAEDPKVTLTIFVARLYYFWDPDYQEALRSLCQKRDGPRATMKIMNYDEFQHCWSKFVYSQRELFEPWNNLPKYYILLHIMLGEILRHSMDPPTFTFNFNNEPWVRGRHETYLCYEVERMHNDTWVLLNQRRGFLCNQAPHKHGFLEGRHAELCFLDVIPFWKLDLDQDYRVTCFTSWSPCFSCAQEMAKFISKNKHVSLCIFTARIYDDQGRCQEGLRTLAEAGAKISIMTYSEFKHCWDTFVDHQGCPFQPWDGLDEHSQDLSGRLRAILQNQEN
Cytochrome P450 1A2 (Homo sapiens), sequence (P05177 whole entry, looked up): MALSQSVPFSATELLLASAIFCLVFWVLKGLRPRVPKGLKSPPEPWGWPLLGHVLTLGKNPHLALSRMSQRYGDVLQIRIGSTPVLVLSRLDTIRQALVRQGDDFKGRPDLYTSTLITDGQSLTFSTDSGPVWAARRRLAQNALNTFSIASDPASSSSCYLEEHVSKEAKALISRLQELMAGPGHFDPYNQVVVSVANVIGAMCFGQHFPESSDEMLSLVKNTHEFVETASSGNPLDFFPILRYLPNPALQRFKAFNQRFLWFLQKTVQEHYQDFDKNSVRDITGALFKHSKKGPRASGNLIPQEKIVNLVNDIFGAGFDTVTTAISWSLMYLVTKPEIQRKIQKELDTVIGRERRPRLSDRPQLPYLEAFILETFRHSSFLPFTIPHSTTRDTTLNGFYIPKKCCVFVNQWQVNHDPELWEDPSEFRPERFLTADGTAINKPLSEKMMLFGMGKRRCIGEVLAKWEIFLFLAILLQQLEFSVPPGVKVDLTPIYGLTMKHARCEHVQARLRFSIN
Cytochrome P450 2D6 (Homo sapiens), sequence (P10635 whole entry, looked up): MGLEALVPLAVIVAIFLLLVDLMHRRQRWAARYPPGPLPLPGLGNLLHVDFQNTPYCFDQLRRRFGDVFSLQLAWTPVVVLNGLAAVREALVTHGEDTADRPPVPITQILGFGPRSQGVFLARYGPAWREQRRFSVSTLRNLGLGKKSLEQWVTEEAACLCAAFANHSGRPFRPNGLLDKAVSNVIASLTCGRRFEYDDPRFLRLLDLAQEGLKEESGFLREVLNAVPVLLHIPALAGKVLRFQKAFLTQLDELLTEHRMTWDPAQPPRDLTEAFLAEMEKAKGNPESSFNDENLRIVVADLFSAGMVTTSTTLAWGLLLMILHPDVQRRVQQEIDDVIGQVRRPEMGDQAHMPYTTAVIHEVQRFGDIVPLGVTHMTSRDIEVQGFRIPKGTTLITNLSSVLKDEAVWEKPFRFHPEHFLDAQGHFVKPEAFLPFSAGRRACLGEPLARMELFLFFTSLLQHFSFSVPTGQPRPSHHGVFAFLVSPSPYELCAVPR
Cytochrome P450 3A4 (Homo sapiens), sequence (P08684 whole entry, looked up): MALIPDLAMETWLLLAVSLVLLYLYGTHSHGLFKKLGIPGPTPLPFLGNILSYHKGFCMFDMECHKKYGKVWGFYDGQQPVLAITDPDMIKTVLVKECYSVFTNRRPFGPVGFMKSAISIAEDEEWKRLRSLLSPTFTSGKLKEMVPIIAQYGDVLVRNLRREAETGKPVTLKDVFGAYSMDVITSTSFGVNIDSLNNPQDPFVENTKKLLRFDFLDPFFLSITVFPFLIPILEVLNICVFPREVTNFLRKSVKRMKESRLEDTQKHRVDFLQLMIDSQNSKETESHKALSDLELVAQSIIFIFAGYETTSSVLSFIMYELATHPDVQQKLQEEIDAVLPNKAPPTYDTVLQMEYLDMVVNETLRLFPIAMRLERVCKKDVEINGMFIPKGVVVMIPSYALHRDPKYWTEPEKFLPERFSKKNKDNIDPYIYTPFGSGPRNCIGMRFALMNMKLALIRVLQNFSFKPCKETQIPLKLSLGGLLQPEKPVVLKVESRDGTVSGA
Glucocorticoid receptor (Homo sapiens), sequence (P04150 whole entry, looked up, the tested form may be a part): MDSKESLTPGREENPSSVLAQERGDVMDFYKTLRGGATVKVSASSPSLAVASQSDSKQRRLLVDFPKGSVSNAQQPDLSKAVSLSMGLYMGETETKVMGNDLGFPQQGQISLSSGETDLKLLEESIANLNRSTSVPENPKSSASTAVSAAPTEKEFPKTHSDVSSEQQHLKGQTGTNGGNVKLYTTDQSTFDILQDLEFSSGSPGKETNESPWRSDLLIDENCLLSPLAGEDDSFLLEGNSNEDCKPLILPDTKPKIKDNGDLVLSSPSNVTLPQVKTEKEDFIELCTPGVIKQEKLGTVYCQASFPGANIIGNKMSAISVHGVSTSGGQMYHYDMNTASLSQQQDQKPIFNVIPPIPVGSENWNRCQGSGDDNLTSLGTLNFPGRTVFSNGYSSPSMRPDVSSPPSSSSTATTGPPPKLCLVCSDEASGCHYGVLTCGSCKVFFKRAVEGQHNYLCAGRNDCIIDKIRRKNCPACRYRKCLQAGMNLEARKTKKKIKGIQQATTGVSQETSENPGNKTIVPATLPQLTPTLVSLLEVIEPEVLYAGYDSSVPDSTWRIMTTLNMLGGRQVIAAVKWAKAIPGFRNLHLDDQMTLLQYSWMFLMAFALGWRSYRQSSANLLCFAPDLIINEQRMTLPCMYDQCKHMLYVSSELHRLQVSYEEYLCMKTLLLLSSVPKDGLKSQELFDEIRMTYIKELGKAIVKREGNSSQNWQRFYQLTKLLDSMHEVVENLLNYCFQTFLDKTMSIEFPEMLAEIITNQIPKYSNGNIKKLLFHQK
Cytochrome P450 2C9 (Homo sapiens), sequence (P11712 whole entry, looked up): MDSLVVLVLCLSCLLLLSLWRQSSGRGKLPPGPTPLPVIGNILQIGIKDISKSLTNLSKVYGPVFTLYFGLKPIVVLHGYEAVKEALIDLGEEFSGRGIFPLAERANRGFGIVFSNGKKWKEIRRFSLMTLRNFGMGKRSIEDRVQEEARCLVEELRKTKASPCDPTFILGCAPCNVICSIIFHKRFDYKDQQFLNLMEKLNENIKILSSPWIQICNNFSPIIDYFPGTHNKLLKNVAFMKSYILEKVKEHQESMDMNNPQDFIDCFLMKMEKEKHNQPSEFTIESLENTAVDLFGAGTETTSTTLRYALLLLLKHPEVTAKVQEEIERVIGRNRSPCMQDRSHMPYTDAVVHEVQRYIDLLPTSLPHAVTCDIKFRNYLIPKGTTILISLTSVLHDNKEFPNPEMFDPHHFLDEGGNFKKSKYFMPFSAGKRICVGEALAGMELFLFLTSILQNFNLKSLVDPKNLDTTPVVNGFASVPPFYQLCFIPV

Regarding `Nc1ccccc1C(=O)C[C@@H](N)C(=O)O`, the Potency entry in [1], in experiment [4], in experiment [5], in experiment [6], in experiment [7] and in experiment [8] was “inactive” throughout. Moreover, the Potency in experiment [2] and in experiment [3] was more than 46 µM each time.
As to `O=c1cc(-c2ccccc2O)oc2ccc3ccccc3c12`, the Potency was 1 µM (active) in experiment [1], more than 46 µM in experiment [2], more than 46 µM in experiment [3] and 20 µM (active) in experiment [7]. Besides, the Potency result in [9] was “inactive”. Besides, the molecule was called inactive in [10].
Turning to `COc1ccc(-c2oc3cc(OC)c(OC(C)=O)c(OC)c3c(=O)c2OC)cc1OC(C)=O`, the Potency was 12.6 µM (active) in experiment [1], more than 46 µM in experiment [2], more than 46 µM in [3] and 5.01 µM (active) in experiment [11]. Besides, the Potency entry in experiment [9], in experiment [7] and in [8] was “inactive” in each case. Also, in experiment [10], the molecule was classed as inactive.
As to `CC1=CC(=O)CC(C)(C)[C@@]1(O)/C=C\C(C)=C\C(=O)O`, the Potency result in [1], in [4], in experiment [6], in experiment [7] and in [8] was “inactive” in each case. Besides, the Potency in [2] and in experiment [3] was more than 46 µM each time.
Consider `COc1cc2oc(-c3ccccc3)cc(=O)c2cc1OC`, for which the Potency in experiment [1] is 0.2 µM (active); in experiment [2], more than 46 µM; in experiment [3] it was more than 46 µM; in [11], 15.8 µM (active). Also, the Potency result in experiment [5], in [6], in experiment [9] and in experiment [7] was “inactive” each time. For the same molecule, the call in experiment [10] was inactive.
Take `O=c1cc(-c2ccc(O)c(O)c2)oc2cccc(O)c12`: the Potency in experiment [1] is 0.158 µM (active); in [2], more than 46 µM; in [3], more than 46 µM; in experiment [6], 7.94 µM (active); in experiment [11], 15.8 µM (active). Moreover, the Potency entry in [5], in experiment [9] and in [7] was “inactive” each time. The molecule was called inactive in [10].
Regarding `N[C@@H](Cc1c[nH]c2ccccc12)C(=O)NCC(=O)O` (H-Trp-Gly-OH), the Potency entry in [1], in [4], in experiment [6], in experiment [7] and in experiment [8] was “inactive” in each case. In addition, the Potency in experiment [2] and in experiment [3] was more than 46 µM throughout.
On to `CC1(C)CCC[C@@]2(C)[C@@H]1CC[C@]1(C)OC(=O)C[C@@H]21`, for which the Potency result in [1], in experiment [4] and in experiment [7] was “inactive” throughout. Also, the Potency in [2] was more than 46 µM; in experiment [3], more than 46 µM; in [8], 15.8 µM (active).
In the case of `O=C(/C=C\c1ccc(O)c(O)c1)O[C@H]1C[C@@](O)(C(=O)O)C[C@H](O)[C@@H]1O`, the Potency entry in [1], in [4], in experiment [5], in experiment [6], in experiment [7] and in experiment [8] was “inactive” in each case. Moreover, the Potency in [2] and in [3] was more than 46 µM in each case.
In the case of `O=c1c(O)c(-c2cccc(O)c2)oc2ccccc12`, the Potency in experiment [1] was 0.501 µM (active); in experiment [2], more than 46 µM; in [3] it was more than 46 µM; in experiment [6] it was 15.8 µM (active); in [11], 15.8 µM (active); in experiment [8], 25.1 µM (active). Moreover, in [9], the Potency result was “inactive”. In experiment [10], the call was inactive.
On to `COc1cccc(-c2oc3ccccc3c(=O)c2O)c1`, for which the Potency is 0.2 µM (active) in experiment [1]; more than 46 µM in [2]; more than 46 µM in experiment [3]; 12.6 µM (active) in experiment [6]; 12.6 µM (active) in experiment [11]; 6.31 µM (active) in [8]. For the same molecule, the Potency result in [5] and in [9] was “inactive” in each case. Moreover, in experiment [10], the molecule was classed as inactive.
On to `CC(C)C[C@@H](CC(=O)N[C@@H](CCC(=O)O)CC(=O)O)NC(=O)[C@@H]1CNCC[C@H]1NC(=O)C[C@@H](NC(=O)C[C@H](CO)NC(=O)[C@@H]1CCCC[C@H]1N)C(C)C`, for which the Potency result in [1], in experiment [4], in [5], in experiment [6], in experiment [7] and in experiment [8] was “inactive” each time. In experiment [3], the Potency is more than 46 µM.
As for `CC(C)[C@@H](CC(=O)N[C@@H]1CCNC[C@H]1C(=O)N[C@H](CC(=O)N[C@@H](CCC(=O)O)CC(=O)O)Cc1ccccc1)NC(=O)C[C@H](Cc1c[nH]c2ccccc12)NC(=O)[C@@H]1CNCC[C@H]1N`, the Potency entry in experiment [1], in experiment [4], in experiment [5], in [6] and in experiment [7] was “inactive” in each case. Moreover, the Potency in [3] is more than 46 µM.
Regarding `CC(C)C[C@@H](CC(=O)N[C@@H](CCCN)CC(=O)N[C@@H]1CCCC[C@H]1C(=O)N[C@H](CC(=O)N[C@@H](CCC(=O)O)CC(=O)O)Cc1c[nH]c2ccccc12)NC(=O)[C@@H]1CNCC[C@H]1N`, the Potency result in experiment [1], in [4], in experiment [5], in experiment [6], in experiment [7] and in experiment [8] was “inactive” in each case. Moreover, the Potency in [3] is more than 46 µM.
Turning to `COc1ccc([C@@H]2OC[C@]3(COC(C)=O)[C@H](C)C=C(C)[C@@H]2[C@H]3C)cc1`, the Potency in experiment [1] is 15.8 µM (active); in experiment [2] it was more than 46 µM; in [3] it was more than 46 µM; in experiment [8] it was 6.31 µM (active). Moreover, in experiment [7], the Potency result was “inactive”.
For `CC(C)[C@@H](CC(=O)N[C@@H]1CCNC[C@H]1C(=O)N[C@H](CC(=O)N[C@@H](CCC(=O)O)CC(=O)O)Cc1c[nH]c2ccccc12)NC(=O)C[C@H](Cc1ccccc1)NC(=O)[C@@H]1CCCC[C@H]1N`, the Potency in experiment [1] was 31.6 µM (active); in [3], more than 46 µM. Moreover, the Potency result in experiment [4], in experiment [5], in [6], in [7] and in experiment [8] was “inactive” throughout.
In the case of `C/C(=C\COc1cc(=O)[nH]c2ccccc12)CC[C@@H](O)C(C)(C)O`, the Potency in experiment [1] was 20 µM (active); in experiment [2] it was more than 46 µM. For the same molecule, the Potency result in [4], in [5], in experiment [6], in experiment [7] and in [8] was “inactive” in each case.
Turning to `CC(C)[C@@H](CC(=O)N[C@@H]1CCNC[C@H]1C(=O)N[C@H](CC(=O)N[C@@H](CCC(=O)O)CC(=O)O)Cc1c[nH]c2ccccc12)NC(=O)C[C@H](CO)NC(=O)[C@@H]1CCCC[C@H]1N`, the Potency result in [1], in [4], in experiment [5], in [6] and in experiment [7] was “inactive” each time. In [3], the Potency was more than 46 µM.
As for `CC(C)=CCC/C(C)=C/COc1c2ccoc2cc2oc(=O)ccc12`, the Potency is 0.316 µM (active) in experiment [1]; more than 46 µM in [2]; more than 46 µM in experiment [3]; 0.0316 µM (active) in experiment [6]; 0.0631 µM (active) in experiment [7]; 0.01 µM (active) in [8].
